Source: PubChem BioAssay (National Center for Advancing Translational Sciences (NCATS))
Rows were chosen to be rich in hits. Some 1.3% of all compounds tested hit in one or more screens of this group.
Six1-Eya2 inh – blocks human Six1 binding to Eya2 | Q15475+O00167 | AlphaScreen GST-Six1/His-Eya2 binding, biochemical; stronger effect = lower value | activity change, % (test concentration not listed) | hit rate 0.56% among 360,000 | AID 651725
Target sequence (O00167 whole entry, looked up): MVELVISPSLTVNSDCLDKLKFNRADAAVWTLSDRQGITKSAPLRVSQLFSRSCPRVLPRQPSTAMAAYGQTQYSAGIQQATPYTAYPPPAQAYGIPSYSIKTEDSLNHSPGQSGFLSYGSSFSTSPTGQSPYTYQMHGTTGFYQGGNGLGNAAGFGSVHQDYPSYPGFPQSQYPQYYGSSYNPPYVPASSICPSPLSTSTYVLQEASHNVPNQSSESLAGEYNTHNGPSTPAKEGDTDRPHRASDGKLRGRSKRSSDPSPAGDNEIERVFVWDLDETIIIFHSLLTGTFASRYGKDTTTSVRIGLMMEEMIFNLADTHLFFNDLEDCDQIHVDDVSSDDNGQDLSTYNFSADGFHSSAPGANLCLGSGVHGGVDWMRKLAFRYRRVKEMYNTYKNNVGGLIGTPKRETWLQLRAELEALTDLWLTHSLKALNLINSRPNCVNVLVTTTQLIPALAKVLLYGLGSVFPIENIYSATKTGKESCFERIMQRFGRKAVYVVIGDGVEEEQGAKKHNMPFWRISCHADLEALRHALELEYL
Target sequence (Q15475 whole entry, looked up): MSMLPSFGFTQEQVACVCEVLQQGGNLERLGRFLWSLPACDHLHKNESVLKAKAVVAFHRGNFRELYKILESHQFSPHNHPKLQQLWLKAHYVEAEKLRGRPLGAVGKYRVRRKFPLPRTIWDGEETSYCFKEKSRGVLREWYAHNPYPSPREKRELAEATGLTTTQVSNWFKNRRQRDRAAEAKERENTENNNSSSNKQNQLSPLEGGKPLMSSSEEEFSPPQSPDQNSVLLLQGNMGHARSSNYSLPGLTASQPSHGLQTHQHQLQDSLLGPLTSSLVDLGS
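AlphaScreen luminescence read after one hour at 37 °C in darkness. Pin-transferred compounds met GST-Six1 and His-Eya2 protein (5X stock 250 nM/500 nM) plus glutathione donor and Ni-chelate acceptor beads (5X, 50 ug/mL).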
CCT modulator – changes cytosolic chaperonin activity. purified chaperonin ATPase assay, HTRF ADP detection, 30 min. activity change, % (no concentration beside the values), hits read low. hit rate 0.3% among 360,000. AID 651819; in the data active = activity change below about -30%
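TRiC (40 or 20 nM final, by batch activity) in 30 mM Tris pH 7.4, 100 mM KCl, 5 mM MgCl2, 1 mM DTT was treated with compound at 76 uM single dose, then 10 uM ATP, 30 min at 37 °C. ADP was read by HTRF Transcreener.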
CtBP-E1A inh – inhibitors of CtBP/E1A interaction; AlphaScreen GST-E1A/His-CtBP binding, 1536-well; stronger effect = lower value; activity change, % (test concentration not listed); hit rate 0.49% among 340,000; AID 651724
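Homogeneous bead-based format: GST-tagged E1A captured on glutathione donor beads, His-tagged CtBP on nickel acceptor beads; compounds precede bead addition by 2 h at 37 °C.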
Akt phos inh – Akt phosphorylation inhibition; Neuro2A IGF-stimulated pAkt S473 HTRF, 20 min; stronger effect = lower value; activity change, % for hits at 50 µM; hit rate 0.32% among 360,000; in the data active = activity change below about -80%; inconclusive = mostly about -51% to -80%
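Single-point screen (50 µM final compound) in Neuro2A cells stimulated 20 min with 6 nM IGF at 37 deg C. After lysis, Ser473-phosphorylated Akt read by HTRF (ex 330 nm, em 615/665 nm) as the 665/615 ratio.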
The depositor's hits bear a star; i = inactive; ? = inconclusive; . = not tested or not shown. Rule as the data show it, unless noted: active = activity change below about -65%; inconclusive = mostly about -30% to -63%; inactive = weaker than that. % is scaled to controls: 0 for no effect and ±100 for the full control effect.

SMILES	Six1-Eya2 inh	CCT modulator	CtBP-E1A inh	Akt phos inh
O=C(c1ccc(OC2CCN(CCc3ccccc3)CC2)cc1)N1CCC(CO)CC1	1	1	-3	i
Cc1cccc2cc(CN(Cc3nnnn3C3CCCCC3)C3CCCC3)c3nnnn3c12	2	-1	4	-116%*
O=C(CN1C(=O)/C(=C\c2ccco2)SC1=S)Nc1ccc(O)cc1C(=O)O	?	-7	.	.
COc1ccc(-c2nc3ccccn3c2NC2CCCCC2)cc1SC1CCCCC1	-16	-2	-13	i
Cc1ccc(S(=O)(=O)N2CCN(C(=O)c3ccccc3Cc3ccccc3)CC2)c(C)c1	-5	-1	-3	i
COc1c(N2C[C@@H]3CCCN[C@@H]3C2)c(F)cc2c(=O)c(C(=O)O)cn(C3CC3)c12	4	0	-14	i
S=c1[nH]nc(-c2ccc(Cl)cc2)n1/N=C/c1cccs1	-10	-2	-2	i
CCOc1cccc(-c2nn3c(-c4cc(C)[nH]n4)nnc3s2)c1	?	0	-71*	i
COc1ccc(C=NNC(=O)c2ccccc2OCc2ccc(F)cc2)c(OC)c1	2	-10	3	i
O=C(Nc1ccccc1Cl)c1ccc2nc(N3CCOCC3)sc2c1	0	0	2	i
Cc1ccc(OCCSCc2nc3ccccc3[nH]2)cc1	-1	0	-3	-98%*
O=C(Nc1cccc([N+](=O)[O-])c1)c1ccc2c(c1)C(=O)N(c1ccccn1)C2=O	-1	-2	-6	i
Cc1cc(/C=N/n2c(COc3ccccc3)nc3ccccc3c2=O)c(O)c([N+](=O)[O-])c1	-88*	-4	-80*	i
c1ccc(CNc2nc(-c3ccccn3)nc3ccccc23)cc1	?	-2	-77*	i
O=C(CCNC(=O)c1ccccc1Cl)NCC(c1ccc(F)cc1)N1CCOCC1 (stereo not given)	-3	3	1	i
CCC(O)(CC)C(=O)N/N=C/c1cc(Br)cc(Br)c1O	?	1	?	i
N#Cc1c(SCC(N)=O)nc(-c2ccccc2)c2c1CCCC2	-7	-2	-7	-111%*
Cc1cc(=O)[nH]c(SCn2nnc3ccccc3c2=O)n1	0	0	4	-99%*
OC(c1ccc(F)cc1)c1nc(-c2cncnc2)cs1 (stereo not given)	6	-1	2	i
Cc1nc2c(=O)[nH]c(=S)[nH]c2[nH]c1=O	-66*	1	-18	i
COc1ccc(N2C(=O)CC(NNC(=O)c3cccnc3)C2=O)cc1 (stereo not given)	4	-43*	1	i
Fc1ccc(NC(=S)NN=Cc2ccccc2Cl)cc1	-20	0	-11	i
Oc1ccc(/C=N/Nc2nc(-c3cccnc3)nc3ccccc23)c(O)c1	-67*	0	-79*	i
S=c1[nH]nc(-c2ccccn2)n1/N=C/c1ccc(Cl)cc1	-75*	2	?	i
Cc1ccc(C(=O)N/C(=C/c2ccco2)C(=O)NCCCn2ccnc2)cc1	?	0	-12	i
SMILES	Six1-Eya2 inh	CCT modulator	CtBP-E1A inh	Akt phos inh
COc1cc(N(C)C)ccc1C=c1c2ccccc2n2c1cc(-c1ccccc1)[n+]2C	-80*	-3	-80*	i
CC(C)(CNc1ccc(S(=O)(=O)C(F)(F)F)cc1[N+](=O)[O-])N1CCOCC1	-4	1	-11	i
COc1ccc(/C=N/Nc2snc(SC)c2C#N)cc1OC	-17	2	?	.
O=C(Nc1ccc2c(c1)nc1n2CCN(Cc2ccccc2)C1)c1cccs1	-80*	-1	-87*	.
CCCCCCN1CCN(C2CN(Cc3cn(Cc4cc(C)cc(C)c4)nn3)S(=O)(=O)C2)CC1 (stereo not given)	-6	-3	-9	i
COc1ccccc1C(=O)NC(CCSC)C(=O)OCC(=O)N1CCN(S(=O)(=O)c2ccc(C)cc2)CC1 (stereo not given)	0	-3	0	i
COc1cccc(/C=N/NC(=O)CNC(=O)c2cccs2)c1O	-85*	-2	-89*	i
COc1ccc(OC)c(C(=O)COC(=O)COc2ccccc2F)c1	5	0	10	i
COc1cc(SC#N)ccc1N=Cc1c(C)[nH]n(-c2ccc(Cl)cc2)c1=O	-15	-1	-6	i
COc1ccc2cc3cc(C(=O)NCc4cccnc4)oc3nc2c1	-16	-68*	-7	i
COC(=O)c1cc(S(=O)(=O)NCC2CCN(Cc3cccc(Cl)c3)CC2)c[nH]1	2	1	.	i
O=C(NC(=S)NNC(=O)c1ccccc1O)c1ccccc1	-75*	-2	-94*	i
COc1ccc2o/c(=N/NC(=O)c3cccs3)c(C(N)=O)cc2c1	?	-1	-83*	i
O=C(COC(=O)CCOc1ccccc1)Nc1ccc(Cl)cn1	12	-1	4	i
COc1cccc(COC(=O)C2CCN(S(=O)(=O)c3ccc(F)cc3)CC2)c1OC	2	-1	12	i
O=C(O)c1ccc(-c2nc(-c3ccccc3)cs2)cc1	4	-4	-8	i
Cc1ccc(C2=NN=C(NC(=O)CSc3nnc4c5ccccc5n(C)c4n3)SC2)cc1	-72*	-3	?	i
NC(=O)c1ccc(NC(=O)CSc2nnc(-c3cccnc3)n2Cc2ccco2)cc1	-5	-73*	.	.
CC1(C(=O)NS(=O)(=O)c2ccc(F)cc2F)CCN1C(=O)Cc1ccc(-c2ccccc2)cc1 (stereo not given)	-5	-1	0	i
OC(c1ccccc1)(c1nc(-c2cccc(C(F)(F)F)c2)cs1)C(F)(F)F (stereo not given)	4	0	15	i
Cc1ccc(C(=O)Nc2ccccn2)cc1S(=O)(=O)N1CCOCC1	2	-2	3	i
Cc1n[nH]c(C)c1CCCCOc1ccccc1	-5	-3	-2	i
Cn1c(=O)n(C)c2cc([N+](=O)[O-])c(N3CCN(S(=O)(=O)c4ccc5ccccc5c4)CC3)cc21	0	-3	-2	i
COc1ccc(-c2nc3ccccc3o2)cc1NC(=O)CSc1ccc(Cl)cc1	-5	-90*	12	i
CC(C)N1CCC1(C)C(=O)Nc1cccc(C#N)c1 (stereo not given)	-3	0	1	i
SMILES	Six1-Eya2 inh	CCT modulator	CtBP-E1A inh	Akt phos inh
COCCN(C(=O)CSCC(=O)Nc1cccc(C)c1)c1c(N)n(Cc2ccccc2)c(=O)[nH]c1=O	-2	-2	3	i
O=C(NNC(=S)NC(=O)c1ccccc1[N+](=O)[O-])c1ccccc1O	-74*	-1	-94*	i
CCOC(=O)c1ccccc1NC(=O)CSc1ccc(-c2ccccn2)nn1	-84*	1	-86*	i
CCOC(=O)C1=C(N)Oc2c(oc(CO)cc2=O)C1c1c(F)cccc1Cl (stereo not given)	2	1	-1	-109%*
O=[N+]([O-])c1ccccc1N/N=C/c1c[nH]c2ccccc12	-84*	1	-78*	i
Cc1ccc([N+](=O)[O-])cc1S(=O)(=O)Nc1ccc(C(=O)N2CCN(C(=O)c3ccco3)CC2)cc1	-20	-2	-14	i
CC(=O)Nc1ccc(C(=O)OCC(=O)N2CCC(Cc3ccccc3)CC2)cc1	-1	-2	0	i
O=C(CN1CC(c2ccccc2)CC1=O)N/N=C/c1cc(Br)ccc1O (stereo not given)	-84*	-1	-90*	i
CC(=O)NCCc1nc2ccccc2[nH]1	0	-2	7	i
